# Measured values as given in PubChem BioAssay (Tox21).
# Records with an inconclusive call do not appear. Where a call stands in place of a potency, no number is given. The source made the active and inactive calls. Unless noted, calls come from the whole dose curve; as a rule, active = well fitted curve in the direction sought with a large enough effect in the repeat runs; inconclusive = weak or mixed curves; inactive = no such curve, though single readings can be large; an effect the other way counts as inactive or inconclusive.
# Key:
# [1] = qHTS assay to identify aromatase inhibitors - cell viability counter screen (AID 743084);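 note: cells stimulated with testosterone during compound exposure; nearly all actives have a fitted effect of over 55% in size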; note: potency is the fitted concentration of half-maximal effect
# [2] = biological target: Aryl hydrocarbon receptor (Homo sapiens) (UniProt P35869); assay: qHTS assay to identify small molecule that activate the aryl hydrocarbon receptor (AhR) signaling pathway (AID 743085); note: nearly all actives have a fitted effect of over 15% in size; note: potency is the fitted concentration of half-maximal effect;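 for activation: HG2L7.5c1 human HepG2 liver cells with stably integrated DRE-driven firefly reporter; series mostly up to about 70 µM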
# Procedure, shortened: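 Stably transfected human liver carcinoma cells (HG2L7.5c1; 20 DRE-firefly luciferase) were incubated 5 h, dosed, and kept 24 h at 37C. Agonism was scored from increased luciferase luminescence.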
# [3] = qHTS assay to identify small molecule that activate the aryl hydrocarbon receptor (AhR) signaling pathway - cell viability counter screen (AID 743086); note: nearly all actives have a fitted effect of over 45% in size; note: potency is the fitted concentration of half-maximal effect
# Procedure, shortened: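 HepG2-AhR-luc (HG2L7.5c1) cells, 4000/well, treated 24 h at 37 C with compound; viability measured as CellTiter-Fluor fluorescence after 30 min in the same wells as the luciferase read.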
# [4] = biological target: Peroxisome proliferator-activated receptor gamma (Homo sapiens) (UniProt P37231); assay: qHTS assay to identify small molecule agonists of the peroxisome proliferator-activated receptor gamma (PPARg) signaling pathway (AID 743094; active = well fitted activation curve with a large enough effect in the signal ratio in the repeat runs, not every such curve was filed as active; the % refers to the signal ratio)
# Procedure, shortened: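 GeneBLAzer PPARg UAS-bla HEK293H cells carrying a stably integrated beta-lactamase reporter were pre-incubated 5 h at 37C, then exposed to compounds in DMSO for 17 h at 37C; LiveBLAzer B/G FRET substrate was added for 1 h at room temperature and fluorescence read.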
# [5] = biological target: Peroxisome proliferator-activated receptor gamma (Homo sapiens) (UniProt P37231); assay: qHTS assay to identify small molecule antagonists of the peroxisome proliferator-activated receptor gamma (PPARg) signaling pathway (AID 743191; calls by dose curve; note: nearly all actives have a fitted effect of over 30% in size; note: potency is the fitted concentration of half-maximal effect)
# Procedure, shortened: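 GeneBLAzer PPARg UAS-bla HEK293H cells, 5 h post-plating, exposed to compounds 17 h at 37C. LiveBLAzer B/G FRET substrate added for 1 h at room temperature; beta-lactamase reporter read by fluorescence intensity.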
# [6] = qHTS assay to identify small molecule antagonists of the peroxisome proliferator-activated receptor gamma (PPARg) signaling pathway - cell viability counter screen (AID 743194); details: Potency: co-treated with 50 nM rosiglitazone; note: nearly all actives have a fitted effect of over 55% in size
# Procedure, shortened: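 Cytotoxicity counter screen in PPARg-bla HEK293H cells, same wells as reporter assay. Compounds plus 50 nM rosiglitazone (final) for 17 h at 37 C, then viability read by CellTiter-Glo luminescence.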
# [7] = qHTS assay for small molecule agonists of the antioxidant response element (ARE) signaling pathway - cell viability counter screen (AID 743203; calls by dose curve; note: nearly all actives have a fitted effect of over 55% in size; note: potency is the fitted concentration of half-maximal effect)
# Procedure, shortened: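 CellSensor ARE-bla HepG2 cells, 2,000 per well, rested 5 hrs at 37C/5% CO2, then exposed to compound in DMSO for 16 hrs; viability read as CellTiter-Glo luminescence after 30 min at room temperature, in the reporter wells.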
# [8] = qHTS assay for small molecule activators of the heat shock response signaling pathway - cell viability counter screen (AID 743209); note: nearly all actives have a fitted effect of over 50% in size; note: potency is the fitted concentration of half-maximal effect
# Procedure, shortened: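 CellSensor HSE-bla HeLa cells, plated overnight at 37 C/5% CO2, were exposed to compounds in DMSO for 5 h at 37 C. Viability was then read in the same wells by CellTiter-Glo luminescence after 30 min at room temperature.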
# [9] = qHTS assay for small molecule agonists of the antioxidant response element (ARE) signaling pathway (AID 743202; active = well fitted activation curve with a large enough effect in the signal ratio in the repeat runs, not every such curve was filed as active; the % refers to the signal ratio; note: potency is the fitted concentration of half-maximal effect)
# Procedure, shortened: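 ARE-bla HepG2 cells (beta-lactamase reporter under the antioxidant response element), plated 5 hours, then exposed to compounds 16 hours at 37 C. LiveBLAzer B/G FRET substrate added for 2 hours at room temperature; fluorescence intensity read.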
# [10] = qHTS assay for small molecule activators of the heat shock response signaling pathway (AID 743210; active = well fitted activation curve with a large enough effect in the signal ratio in the repeat runs, with a control signal flat, not every such curve was filed as active; the % refers to the signal ratio; note: series mostly up to about 63 µM)
# Procedure, shortened: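 HSE-bla HeLa cells (beta-lactamase reporter under heat shock response elements), plated overnight, then exposed to compounds 5 h at 37 C; LiveBLAzer B/G FRET substrate added, 2.5 h at room temperature, fluorescence intensity read.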
# Chain of Peroxisome proliferator-activated receptor gamma (Homo sapiens) (P37231 whole entry, looked up): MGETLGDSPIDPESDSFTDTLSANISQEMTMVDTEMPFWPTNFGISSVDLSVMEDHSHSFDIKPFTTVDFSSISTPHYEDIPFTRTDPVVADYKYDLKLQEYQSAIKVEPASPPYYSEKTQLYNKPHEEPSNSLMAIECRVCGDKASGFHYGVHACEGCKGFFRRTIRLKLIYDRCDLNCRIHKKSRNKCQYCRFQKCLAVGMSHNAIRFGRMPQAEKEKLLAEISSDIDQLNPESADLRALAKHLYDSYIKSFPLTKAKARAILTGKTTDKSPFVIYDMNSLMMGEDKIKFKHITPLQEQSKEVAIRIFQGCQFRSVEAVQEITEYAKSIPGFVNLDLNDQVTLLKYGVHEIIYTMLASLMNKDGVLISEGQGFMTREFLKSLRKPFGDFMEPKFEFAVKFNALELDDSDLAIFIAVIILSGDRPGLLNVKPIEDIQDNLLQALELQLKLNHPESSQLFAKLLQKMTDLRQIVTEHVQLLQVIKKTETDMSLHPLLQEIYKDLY
# Chain of Aryl hydrocarbon receptor (Homo sapiens) (P35869 whole entry, looked up): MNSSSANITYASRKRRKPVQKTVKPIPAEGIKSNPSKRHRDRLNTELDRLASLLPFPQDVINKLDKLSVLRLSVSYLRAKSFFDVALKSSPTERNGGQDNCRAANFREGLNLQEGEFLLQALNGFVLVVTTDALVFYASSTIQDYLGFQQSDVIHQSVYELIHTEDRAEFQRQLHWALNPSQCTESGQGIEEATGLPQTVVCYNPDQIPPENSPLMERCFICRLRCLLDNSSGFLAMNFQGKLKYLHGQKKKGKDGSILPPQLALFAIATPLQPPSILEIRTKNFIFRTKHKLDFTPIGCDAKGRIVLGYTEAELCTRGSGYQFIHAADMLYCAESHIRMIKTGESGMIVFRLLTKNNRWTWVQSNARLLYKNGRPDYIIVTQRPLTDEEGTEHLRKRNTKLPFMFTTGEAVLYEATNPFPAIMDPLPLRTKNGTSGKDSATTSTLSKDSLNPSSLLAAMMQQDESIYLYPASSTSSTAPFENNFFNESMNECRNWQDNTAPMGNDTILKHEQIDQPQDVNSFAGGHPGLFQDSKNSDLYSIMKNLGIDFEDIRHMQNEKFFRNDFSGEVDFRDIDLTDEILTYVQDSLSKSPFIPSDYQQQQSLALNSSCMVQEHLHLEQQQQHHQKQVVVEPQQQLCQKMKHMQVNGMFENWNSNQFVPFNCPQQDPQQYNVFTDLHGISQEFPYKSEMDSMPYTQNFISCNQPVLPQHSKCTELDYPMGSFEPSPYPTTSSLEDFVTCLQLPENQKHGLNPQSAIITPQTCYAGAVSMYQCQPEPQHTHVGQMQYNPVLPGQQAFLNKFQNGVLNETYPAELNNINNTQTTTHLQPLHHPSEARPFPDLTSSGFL
SMILES,Potency [1],Potency [2],Potency [3],Potency [4],Potency [5],Potency [6],Potency [7],Potency [8],Potency [9],outcome [10]
CCCCCCCCOC(=O)c1ccc(C(=O)OCCCCCCCC)c(C(=O)OCCCCCCCC)c1,inactive,inactive,inactive,inactive,inactive,inactive,inactive,,,
N#CCc1ccccc1,inactive,inactive,inactive,inactive,inactive,inactive,inactive,inactive,,
Brc1ccccc1,inactive,inactive,inactive,inactive,inactive,inactive,inactive,,inactive,inactive
COc1cc(Cl)c(OC)cc1Cl,inactive,inactive,inactive,inactive,inactive,inactive,inactive,inactive,,inactive
COC(C)(C)CCC[C@H](C)C/C=C/C(C)=C/C(=O)OC(C)C,inactive,inactive,inactive,inactive,,,,,,
COc1cc(CC(C)N)cc2c1OCO2 (stereo not drawn),inactive,inactive,inactive,inactive,inactive,inactive,inactive,inactive,,inactive
BrCC(Br)C1CCC(Br)C(Br)C1 (stereo not drawn),inactive,inactive,inactive,inactive,inactive,inactive,inactive,inactive,,inactive
Cn1sc(Cl)cc1=O,inactive,inactive,inactive,inactive,inactive,,inactive,inactive,,
N#Cc1ccc(Cl)cc1,inactive,inactive,inactive,inactive,inactive,inactive,inactive,inactive,inactive,inactive
CC(Cl)C(C)Cl (stereo not drawn),inactive,inactive,inactive,inactive,inactive,,inactive,inactive,inactive,
ClCCCCBr,inactive,inactive,inactive,inactive,inactive,inactive,inactive,inactive,inactive,inactive
CCOP(=O)(OCC)SCCSCC,inactive,inactive,inactive,inactive,inactive,inactive,inactive,inactive,inactive,inactive
CC(C)(Cl)[N+](=O)[O-],inactive,inactive,inactive,inactive,inactive,inactive,inactive,inactive,inactive,inactive
CCCCCCCCCC(=O)O[C@H]1CC[C@H]2[C@@H]3CCC4=CC(=O)CC[C@@H]4[C@H]3CC[C@]12C,inactive,inactive,inactive,inactive,inactive,inactive,inactive,,,inactive
CC(C)=CCOc1c2occc2cc2ccc(=O)oc12,inactive,3.76 µM (active),inactive,inactive,inactive,inactive,inactive,inactive,,inactive
O=C1C(Cl)C(CCl)CN1c1cccc(C(F)(F)F)c1 (stereo not drawn),inactive,48.6 µM (active),inactive,inactive,21.9 µM (active),inactive,inactive,,,inactive
O=S(=O)(Cl)c1ccccc1,inactive,inactive,inactive,inactive,inactive,inactive,inactive,inactive,inactive,inactive
NC(=O)C(Cl)(Cl)Cl,inactive,inactive,inactive,inactive,inactive,inactive,inactive,inactive,,inactive
CCCN(CC1CC1)c1c([N+](=O)[O-])cc(C(F)(F)F)cc1[N+](=O)[O-],inactive,inactive,inactive,inactive,inactive,,inactive,,inactive,inactive
Cn1cc[n+](C)c1 (tested in a mixture with another compound),inactive,inactive,inactive,inactive,inactive,inactive,inactive,inactive,inactive,inactive
CC(O)(CS(=O)(=O)c1ccc(F)cc1)C(=O)Nc1ccc(C#N)c(C(F)(F)F)c1 (stereo not drawn),inactive,inactive,inactive,inactive,inactive,inactive,,inactive,,inactive
C=CCCl,inactive,inactive,inactive,inactive,inactive,,inactive,inactive,inactive,inactive
CC(C)(OO)c1ccccc1,inactive,inactive,inactive,inactive,inactive,inactive,61.1 µM (active),49 µM (active),,
CCCN(CCCl)c1c([N+](=O)[O-])cc(C(F)(F)F)cc1[N+](=O)[O-],inactive,inactive,inactive,inactive,inactive,,inactive,inactive,inactive,inactive
CC(C)(C)c1cc([N+](=O)[O-])cc([N+](=O)[O-])c1O,17.2 µM (active),inactive,27.2 µM (active),,,,,,,
COc1c(C(C)(C)C)cc([N+](=O)[O-])c(C)c1[N+](=O)[O-],inactive,inactive,inactive,inactive,inactive,,inactive,inactive,inactive,inactive
CC(C)(CCl)C(=O)Cl,inactive,inactive,inactive,inactive,inactive,inactive,inactive,inactive,inactive,
Cc1c(F)c(F)c(COC(=O)C2C(/C=C(\Cl)C(F)(F)F)C2(C)C)c(F)c1F (stereo not drawn),inactive,inactive,inactive,inactive,inactive,inactive,inactive,,,inactive

SMILES,Potency [1],Potency [2],Potency [3],Potency [4],Potency [5],Potency [6],Potency [7],Potency [8],Potency [9],outcome [10]
O=C(O)C1(c2ccc3c(c2)OC[C@H](Cc2ccc(-c4ccccc4)cc2)[C@H]3O)CCCC1,inactive,inactive,inactive,,,,,,,
CCOC(=O)COc1cc(-c2nn(C)c(OC(F)F)c2Cl)c(F)cc1Cl,inactive,19.3 µM (active),inactive,inactive,inactive,,inactive,inactive,inactive,
CCCCC(CC)COP(=O)(Oc1ccccc1)Oc1ccccc1 (stereo not drawn),inactive,inactive,inactive,inactive,inactive,inactive,inactive,inactive,,inactive
CC1C(=O)C[C@]2(C(C)C)C[C@H]12 (stereo partly drawn),inactive,inactive,inactive,inactive,inactive,inactive,inactive,inactive,inactive,inactive
C=COC(C)=O,inactive,inactive,inactive,inactive,inactive,,inactive,inactive,inactive,inactive
O=C(CBr)c1ccccc1,inactive,inactive,inactive,inactive,inactive,,inactive,,,
CC(=O)NC1CCSC1=O (stereo not drawn),inactive,inactive,inactive,inactive,inactive,,inactive,,inactive,inactive
CS/C(C)=N/OC(=O)N(C)SN(C)C(=O)O/N=C(\C)SC,inactive,inactive,inactive,inactive,,inactive,inactive,inactive,inactive,
O=C(CBr)OCc1ccccc1,inactive,inactive,inactive,inactive,,inactive,inactive,inactive,inactive,inactive
C=CCOC(C)=O,inactive,inactive,inactive,inactive,,inactive,inactive,inactive,inactive,inactive
COCC(C)N(C(=O)CCl)c1c(C)csc1C (stereo not drawn),inactive,inactive,inactive,inactive,,inactive,,inactive,4.33 µM (active),inactive
Cc1cc(=O)[nH]o1,inactive,inactive,inactive,inactive,,inactive,inactive,,inactive,inactive
Nc1nc(N)nc(N)n1,inactive,inactive,inactive,inactive,,inactive,inactive,inactive,inactive,inactive
CC(=O)CCC(C)=O,inactive,inactive,inactive,inactive,,inactive,inactive,,inactive,inactive
CCOP(O)OCC,inactive,inactive,inactive,inactive,,inactive,inactive,inactive,inactive,inactive
CN1C(=O)NC(=O)C(C)(C2=CCCCC2)C1=O (stereo not drawn),inactive,inactive,inactive,inactive,,inactive,inactive,,inactive,inactive
II,inactive,inactive,inactive,inactive,,inactive,inactive,inactive,inactive,inactive
CC[C@H]1C[C@H]2[C@@H]3CCC4=CC(=O)CC[C@@H]4[C@H]3CC[C@]2(C)[C@H]1O,inactive,inactive,inactive,inactive,,inactive,inactive,,29.8 µM (active),inactive
CCCN(CCC)c1c([N+](=O)[O-])cc(S(C)(=O)=O)cc1[N+](=O)[O-],inactive,inactive,inactive,inactive,,inactive,inactive,,inactive,
CCOC(=O)C(Cl)C(C)=O (stereo not drawn),inactive,inactive,inactive,inactive,,inactive,inactive,inactive,inactive,inactive
CCC(Cl)CCl (stereo not drawn),inactive,inactive,inactive,inactive,,inactive,inactive,inactive,inactive,inactive
C=CC(C)=O,inactive,inactive,inactive,inactive,,inactive,inactive,inactive,inactive,inactive
O=C(NC(=O)c1c(F)cccc1F)Nc1ccc(OC(F)(F)C(F)OC(F)(F)F)c(Cl)c1 (stereo not drawn),inactive,inactive,inactive,inactive,,inactive,inactive,inactive,,
ClCC(Br)CBr (stereo not drawn),inactive,inactive,inactive,inactive,,inactive,inactive,,inactive,inactive
CCCCN(N=O)C(=N)N[N+](=O)[O-],inactive,inactive,inactive,inactive,,inactive,inactive,,inactive,
[CH3][Sn]([CH3])([Cl])[Cl],inactive,inactive,inactive,inactive,,inactive,inactive,,34.4 µM (active),
C=CC(=O)OC(C)(C)C,inactive,inactive,inactive,inactive,,inactive,inactive,inactive,inactive,inactive
